Measured values from the supplement of paper PMC12494721.
Structures can show the parent of a compound that is named as a salt.

Columns and labels:
Details in all cases: incubation time: 27 h, anaerobic, 37 °C;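 for the amine columns active = adjusted P below 0.05 in both replicates with a change the same way and a mean fold change under 0.8 or over 1.25; inactive = the rest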
[1] = system: Clostridium sporogenes DSM 1664; experiment: growth (OD595) fold change vs plate DMSO controls (fold change (ratio)); higher = more growth
Summary of the method: (§1)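 Each value is the mean of 2 biological replicates, and fold changes above 1.5 were set to NA. The underlying readings were taken at 595 nm from shaken anaerobic mGAM cultures in 96-well plates after 27 h at 37 °C. They were blank-subtracted, corrected for compound background using 20 µM compound solutions in water, and converted to OD with a calibration factor of 5. Growth is the fold change relative to the median of the plate DMSO controls.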

[2] = system: Escherichia coli IAI1; experiment: as above
Summary of the method: as §1

[3] = system: Klebsiella aerogenes DSM 30053; experiment: as above
Summary of the method: as §1

[4] = system: Ruminococcus gnavus DSM 108212; experiment: as above
Summary of the method: as §1

[5] = system: Klebsiella aerogenes DSM 30053; experiment: fold change of Histamine concentration vs plate DMSO controls (fold change (ratio)); higher = more amine produced, active = hit call of the paper (significant change in both replicates, either direction)
Summary of the method: (§2)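 Amines were quantified by LC–triple-quadrupole MS in dynamic MRM mode against external calibration curves, with drift correction within each batch. The samples were whole anaerobic mGAM cultures of four gut bacterial strains, grown for 27 h at 37 °C in 80 µL wells and extracted with cold acetonitrile/methanol with 0.1% formic acid, then centrifuged. Values are reported as fold change over DMSO controls on the same plate. The mean of 2 biological replicates is given.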

[6] = system: Clostridium sporogenes DSM 1664; experiment: fold change of Tryptamine concentration vs plate DMSO controls (fold change (ratio)); higher = more amine produced, active = hit call of the paper (significant change in both replicates, either direction)
Summary of the method: as §2

[7] = system: Ruminococcus gnavus DSM 108212; experiment: as above
Summary of the method: as §2

[8] = system: Escherichia coli IAI1; experiment: fold change of Putrescine concentration vs plate DMSO controls (fold change (ratio)); higher = more amine produced, active = hit call of the paper (significant change in both replicates, either direction)
Summary of the method: as §2

[9] = system: Klebsiella aerogenes DSM 30053; experiment: as above
Summary of the method: as §2

[10] = system: Escherichia coli IAI1; experiment: fold change of Cadaverine concentration vs plate DMSO controls (fold change (ratio)); higher = more amine produced, active = hit call of the paper (significant change in both replicates, either direction)
Summary of the method: as §2

[11] = system: Klebsiella aerogenes DSM 30053; experiment: as above
Summary of the method: as §2

[12] = system: Ruminococcus gnavus DSM 108212; experiment: fold change of 2-Phenylethylamine concentration vs plate DMSO controls (fold change (ratio)); higher = more amine produced, active = hit call of the paper (significant change in both replicates, either direction)
Summary of the method: as §2

Structure (SMILES) | growth [1] | growth [2] | growth [3] | growth [4] | fold change of Histamine concentration [5] | fold change of Tryptamine concentration [6] | fold change of Tryptamine concentration [7] | fold change of Putrescine concentration [8] | fold change of Putrescine concentration [9] | fold change of Cadaverine concentration [10] | fold change of Cadaverine concentration [11] | fold change of 2-Phenylethylamine concentration [12]
CN(C)CCN(Cc1ccc(Cl)cc1)c1ccccn1 [Chloropyramine hydrochloride] (20 µM) | 0.894 | 1.03 | 0.92 | 0.771 | 0.98 (inactive) | 1.05 (inactive) | 1.16 (inactive) | 0.817 (inactive) | 0.975 (inactive) | 1.58 (active) | 0.994 (inactive) | 1.27 (inactive)
Nc1nc(=S)c2ncn([C@@H]3O[C@H](CO)[C@@H](O)[C@H]3O)c2[nH]1 [Thioguanosine] (20 µM) | 0.927 | 0.951 | 1.03 | 0.773 | 0.953 (inactive) | 0.981 (inactive) | 0.955 (inactive) | 0.479 (inactive) | 1.01 (inactive) | 0.903 (inactive) | 1.03 (inactive) | 0.925 (inactive)
CCC(=O)c1c(O)cc(O)cc1O [Flopropione] (20 µM) | 0.955 | 1.01 | 0.997 | 0.986 | 1.01 (inactive) | 1 (inactive) | 0.927 (inactive) | 1 (inactive) | 1.01 (inactive) | 1 (inactive) | 1 (inactive) | 0.896 (inactive)
CC(C)(C)NC(=O)[C@@H]1C[C@@H]2CCCC[C@@H]2CN1C[C@@H](O)[C@H](Cc1ccccc1)NC(=O)[C@H](CC(N)=O)NC(=O)c1ccc2ccccc2n1 [Saquinavir mesylate] (20 µM) | 0.98 | 1.1 | 1.03 | 1.12 | 0.937 (inactive) | 0.966 (inactive) | 0.979 (inactive) | 1.24 (inactive) | 0.993 (inactive) | 0.944 (inactive) | 1.01 (inactive) | 1.03 (inactive)
COc1ccc(CNc2nc(N3CCC[C@H]3CO)ncc2C(=O)NCc2ncccn2)cc1Cl [Avanafil] (20 µM) | 0.96 | 0.981 | 0.99 | 0.992 | 1.01 (inactive) | 0.958 (inactive) | 1.01 (inactive) | 1.04 (inactive) | 1 (inactive) | 1.02 (inactive) | 0.991 (inactive) | 1.01 (inactive)
CCN(CC)C(=S)SSC(=S)N(CC)CC [Disulfiram] (20 µM) | 1.03 | 0.988 | 0.991 | 1.38 | 1.06 (inactive) | 0.992 (inactive) | 1 (inactive) | 1.09 (inactive) | 1.03 (inactive) | 0.969 (inactive) | 1 (inactive) | 0.955 (inactive)
Cc1nc(C)c(Cl)c(O)c1Cl [Clopidol] (20 µM) | 1.18 | 1.01 | 1.04 | 1.14 | 1 (inactive) | 0.998 (inactive) | 1.01 (inactive) | 1.02 (inactive) | 0.991 (inactive) | 1.02 (inactive) | 0.985 (inactive) | 1.01 (inactive)
OC[C@H]1O[C@H](O[C@H]2O[C@H](CO)[C@@H](O)[C@H](O)[C@H]2O)[C@H](O)[C@@H](O)[C@@H]1O [Trehalose dihydrate] (20 µM) | 1 | 1.04 | 1.08 | 1.11 | 0.919 (inactive) | 0.967 (inactive) | 1.06 (inactive) | 1.02 (inactive) | 0.986 (inactive) | 0.988 (inactive) | 1 (inactive) | 1.09 (inactive)
CN1CC2c3ccccc3Oc3ccc(Cl)cc3C2C1 (stereo unspecified) [Asenapine maleate] (20 µM) | 1.1 | 0.969 | 1.04 | 0.834 | 0.986 (inactive) | 1.05 (inactive) | 0.905 (inactive) | 1 (inactive) | 1.02 (inactive) | 0.973 (inactive) | 0.998 (inactive) | 0.917 (inactive)
CC1CCc2cc(F)cc3c(=O)c(C(=O)O)cn1c23 (stereo unspecified) [Flumequine] (20 µM) | 0.015 | 0.0532 | 0.404 | 0.706 | 0.301 (active) | 0.0425 (active) | 0.989 (inactive) | 0.679 (active) | 1.13 (inactive) | 0.209 (active) | 0.975 (inactive) | 0.952 (inactive)
CCOC(=O)C1=C[C@]2(CC)CCCN3CCc4c(n1c1ccccc41)[C@@H]32 [Vinpocetine] (20 µM) | 0.883 | 0.979 | 1.03 | 1.14 | 0.922 (inactive) | 0.964 (inactive) | 0.955 (inactive) | 0.995 (inactive) | 1.02 (inactive) | 1.02 (inactive) | 1.02 (inactive) | 0.972 (inactive)
CCCCOCCOCCOCc1cc2c(cc1CCC)OCO2 (20 µM) | 1.07 | 1.02 | 1.03 | 1.09 | 0.98 (inactive) | 1.03 (inactive) | 1.04 (inactive) | 1 (inactive) | 1 (inactive) | 1.02 (inactive) | 1 (inactive) | 1.06 (inactive)
CC(=O)O[C@H]1C[C@@]2(C)[C@@H](C[C@@H](O)[C@H]3[C@@]4(C)CC[C@@H](O)[C@@H](C)[C@@H]4CC[C@@]32C)/C1=C(\CCC=C(C)C)C(=O)O [Fusidic acid sodium salt] (20 µM) | 0.00767 | 1.02 | 1.09 | 0.122 | 0.846 (inactive) | 0.0208 (active) | 0.102 (active) | 0.913 (inactive) | 0.963 (inactive) | 1 (inactive) | 1.02 (inactive) | 0.106 (active)
